# Assay outcomes (PubChem)
# This is a sample that favours compounds with a hit; in the whole collection about 4.8% have one here.
# DAX1 inh-1: inhibitors of DAX1 repression of SF-1 activated StAR promoter | AID 652010 | HEK293T StAR-luciferase reporter, SF-1/DAX-1 repression relief | 370,000 compounds, 1.1% hits | inhibition, % at 6.8 µM;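 active means inhibition above the mean over all tested compounds plus 3 SD, cut at about 3.6% in these data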;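 further: 0% = DAX-1 cells with DMSO and 100% = cells lacking DAX-1 with DMSO; higher inhibition means more luminescence from relief of DAX-1 repression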
# hcDAF12 agonist: H. contortus DAF-12 activation, primary screen. HEK293 hcDAF-12 lit1-tk-luc reporter, luminescence; 0% DMSO, 100% Δ7-dafachronic acid. activation, % at 6.8 µM. 370,000 compounds, 1.4% hits. AID 652067;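 active means activation above the mean of all tested compounds plus 3 SD, cut at about 5.5% in these data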;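 further: 100% = response to 3 µM Δ7-dafachronic acid high control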
# ssDAF12 agonist: S. stercoralis DAF-12 activation, primary screen; HEK293 ssDAF-12/GRIP1 lit1-tk-luc reporter, luminescence; % of 3 µM dafachronic acid response; activation, % at 6.8 µM; 370,000 compounds, 1% hits;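 active means activation above the mean over all tested compounds plus 3 SD, cut at about 0.9% in these data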;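 further: 0% = DMSO-only wells and 100% = 3 µM delta7-dafachronic acid wells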
# DAX1 inh-2: inhibitors of human orphan nuclear receptor DAX1 (NR0B1); P51843; HEK293 Gal4-DAX1 luciferase reporter, luminescence; inhibition, % at 6.75 µM; 340,000 compounds, 0.99% hits; AID 504766;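 active means inhibition above the mean over all tested compounds plus 3 SD, cut at about 4.2% in these data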;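 further: 0% = DAX1-transfected cells with DMSO and 100% = empty-vector control cells with DMSO; inhibition shows as a rise in luminescence from relieved DAX1 repression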
# Target sequence (P51843 207-470 limits assumed): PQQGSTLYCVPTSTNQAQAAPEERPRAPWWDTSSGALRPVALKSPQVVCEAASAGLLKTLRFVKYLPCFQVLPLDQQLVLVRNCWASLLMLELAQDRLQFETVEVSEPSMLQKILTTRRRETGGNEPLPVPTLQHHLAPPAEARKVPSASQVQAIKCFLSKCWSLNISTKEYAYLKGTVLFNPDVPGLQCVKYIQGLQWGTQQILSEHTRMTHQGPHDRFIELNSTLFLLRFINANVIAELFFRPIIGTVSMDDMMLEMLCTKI
# NR1D1 modulator: Rev-erb alpha (human) modulation | P20393 | Rev-erbα–FITC-DNA binding, fluorescence polarization, 90 min | activity, % at 10 µM | 370,000 compounds, 0.79% hits;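 active means activity above about 14%, limit read from the data; passing the limit was not always enough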;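 further: 0% = DMSO wells with 35 nM protein and 100% = DMSO wells with 750 nM protein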
# hgDAF12 agonist: activates the H. glycines DAF-12 receptor ligand-binding domain | HEK293 GAL4-hgDAF12 UAS-luciferase reporter, agonist luminescence; normalized to butyrate control | activation, % at 6.8 µM | 370,000 compounds, 1.8% hits | AID 687014;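 active means activation above a cutoff set at the mean of all screened compounds plus 3 SD, cut at about 10% in these data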;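 further: 0% = DMSO wells and 100% = sodium butyrate wells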
# Numbers without * were called inactive; . = no result shown.
SMILES,DAX1 inh-1,hcDAF12 agonist,ssDAF12 agonist,DAX1 inh-2,NR1D1 modulator,hgDAF12 agonist
Cc1cc(NC(=O)CSc2nc3c(sc4ccccc43)c(=O)n2CCc2ccccc2)n[nH]1,0,0,-1,-2,8,1
O=C(CCN1C(=O)/C(=C/c2ccc(F)cc2)SC1=S)NNC(=O)c1cccnc1,1,-1,-1,4.3*,-2,2
Cc1nc(-c2ccc(C(=O)N3CCCC3)cc2)cs1,4,3,0,-1,1,11*
CC(=O)C1(C(=O)NCc2ccccc2)CC(c2ccccc2C(F)(F)F)=NO1 (stereo unspecified),-1,-2,-1,.,-5,4
Cc1cc(NC(=O)c2cccs2)ncc1NC(=O)C(C)(C)C,3,3,1.1*,2,-3,10
O=C(O)[C@H]1O[C@H](O)[C@H](O)[C@@H](O)[C@@H]1O,.,.,.,.,-4,.
CC1CC(NC(=O)c2c(O)nc3sccn3c2=O)CC(C)(C)C1 (stereo unspecified),2,-2,0,6.4*,-1,4
O=[N+]([O-])c1cccc(C=NN2CCCCCC2)c1,2,3,-1,1,5,11*
O=C(CSC(=S)N1CCCCC1)Nc1nc(-c2ccccc2)c(-c2ccccc2)o1,0,0,-1,1,0,0
NC(=S)c1cc2cc(Br)ccc2oc1=O,0,2,-2,0,2,2
CC(=O)Nc1ccc(NC(=O)C(=O)c2cn(CC(=O)N3CCCCC3)c3ccccc23)cc1,-1,-1,-1,-1,-2,-2
CSc1ccccc1OCc1cc(C(=O)N(C)Cc2nonc2C)no1,4.0*,2,-1,2,0,3
COC(=O)[C@]12C[C@H](CC(=O)N3CCN(C(=O)c4ccco4)CC3)C(=O)N(Cc3ccco3)C1=C[C@H](C(C)(C)C)O[C@@H]2C,0,0,-2,.,5,-1
CN(C)CCN1C(=O)C(=O)/C(=C(/O)c2ccc3c(c2)OCCO3)C1c1ccccn1 (stereo unspecified),0,1,-1,5.2*,-1,4
CC1CCCCC1NC(=O)C1CCN(S(=O)(=O)c2ccc3c(c2)CCC(=O)N3)CC1 (stereo unspecified),0,1,-2,5.1*,-7,-3
CCCc1nc2c3ccccc3ccn2c1Cc1cccc(F)c1,2,5,1.1*,.,-6,10
O=C(Nc1ccc2oc(-c3ccncc3)nc2c1)c1ccco1,0,1,-1,-1,-27,2
CCS(=O)(=O)c1ccc2oc(Nc3ccccc3Cl)nc2c1,2,4,0,3,0,13*
O=C(Nc1nc2ncccn2c1-c1ccc(F)cc1)c1ccc(F)cc1,-2,-2,-1,.,0,1
COc1ccc(OCCOC(=O)CNC(=O)c2ccc(Cl)cc2Cl)cc1,1,-1,-1,2,-2,4
CC(=O)O[C@H]1C=C[C@@H](C#Cc2ccc(C(C)(C)C)cc2)O[C@@H]1COC(=O)Nc1ccccc1,-1,0,0,.,0,0
COC(=O)C1CN(Cc2cn(Cc3ccc(OC)cc3)nn2)CCS(=O)(=O)N1Cc1ccc(OC)cc1 (stereo unspecified),-1,-1,-2,.,-1,-1
O=C(CSc1nnc(-c2cccnc2)n1-c1ccc(Cl)cc1)Nc1ccccc1-c1ccccc1,-1,-2,-1,.,-3,-2
O=C(CSc1ccc(-c2ccccn2)nn1)c1ccccc1,0,2,-1,4.6*,-1,9
O=C(Nc1nc2ccccc2[nH]1)c1ccccc1O,2,4,1.2*,1,4,11*
SMILES,DAX1 inh-1,hcDAF12 agonist,ssDAF12 agonist,DAX1 inh-2,NR1D1 modulator,hgDAF12 agonist
COC(=O)c1cc2c(c3c4cc(F)ccc4n(S(=O)(=O)c4cccc(C)c4)c13)C(=O)N(Cc1ccccc1OC)C2,-1,0,0,.,6,1
CCOC(=O)c1c(NC(=O)COC(=O)c2cc(OC)c(OC)cc2[N+](=O)[O-])sc(C)c1C,0,3,1.4*,2,-6,-1
Cc1ccc(C(=O)C[n+]2cccc3ccccc32)cc1,0,6.0*,1.7*,2,-1,4
COc1ccc2[nH]c(=O)c(CNc3cccc(C)c3)cc2c1,1,5.7*,1.2*,1,-2,10
CCOc1ccc(CCN2C(=O)C(=O)N([C@@H](CC(C)C)CN3CCC[C@H]3CN3C(=O)C(=O)NC[C@@H]3Cc3ccccc3)C[C@@H]2Cc2ccc(O)cc2)cc1,3.9*,0,-1,.,3,0
O=C(c1cccs1)c1coc2ccc(O)cc12,1,2,-1,4,1,12*
Cc1cc2nc3c(c(C(F)(F)F)n2n1)CCCC3,0,-1,-1,6.3*,5,0
NS(=O)(=O)c1ccc(Nc2nc(-c3ccc(F)cc3)cs2)cc1,-1,-2,-2,.,0,1
